Reference: PubChem BioAssay
Calls of active or inactive are those of the source. Unless noted, no rule for the calls is given here.

Experiments:
[1] = system: Wnt5a (protein binding on small-molecule microarray); test: Wnt5a binders on small-molecule microarray, primary screen, biophysical, 635/667 nm fluorescence (AID 1142); conditions: 635 nm fluorescence, higher = more signal;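 also: fluorescence read at 667 nm with signal to noise per printed feature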
[2] = cell viability in Huh7 cells, primary screen, cytotoxicity control for HCV replication inhibitor project, CellTiter-Glo luminescence, basal, 48 h (AID 1143); conditions: Huh7 HCV replicon, higher = more signal, called active from +8 up or from −8 down;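 also: Huh7 hepatoma cells carrying a hepatitis C replication reporter with no stimulus; test concentration not given here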
[3] = P. aeruginosa biofilm formation inhibitors, primary screen, PAO1 strain, BacTiter-Glo luminescence, LB-PBS (AID 1144); conditions: 12 h, higher = more signal
[4] = CREB reporter modulators without forskolin, primary screen, cell-based, PC12, CRE-LacZ reporter, unstimulated (AID 1145); conditions: no forskolin, luminescence, 4.5 h, higher = more signal, called active from +8 up or from −8 down
[5] = CREB reporter modulators under forskolin, primary screen, cell-based, PC12, CRE-LacZ reporter, forskolin-stimulated (AID 1146); conditions: luminescence, 4.5 h, higher = more signal, called active from +8 up or from −8 down;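 also: PC12 cells with 6xCRE LacZ reporter stimulated by forskolin 10 µM; beta-galactosidase reporter signal reflecting CREB driven transcription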
[6] = biological target: Streptavidin (Streptomyces avidinii) (UniProt P22629); test: streptavidin binders on small-molecule microarray, primary screen, artefact control for SMM compound annotation, biophysical, 635/667 nm fluorescence (AID 1147); conditions: streptavidin binding, higher = more signal;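 also: signal reflects streptavidin binding to arrayed compounds as a control protein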
[7] = small-molecule binders of probe aInhba, primary screen, biochemical, small-molecule microarray, 635/667 nm fluorescence (AID 1148); conditions: higher = more signal;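 also: score merges 667nm spot fluorescence with signal-to-noise for antibody binding to printed compounds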
Torsin-1A (Homo sapiens) [8] = biological target: Torsin-1A (Homo sapiens) (UniProt O14656); test: torsin A binders from cell lysate, primary screen, small-molecule microarray, wild-type, 635/667 nm (AID 1149); conditions: COS7 hTOR1A-WT lysate, 635 nm fluorescence, higher = more signal
Torsin-1A (Homo sapiens) [9] = biological target: Torsin-1A (Homo sapiens) (UniProt O14656); test: small-molecule binders of mutant TOR1A in lysate, primary screen, cell lysate, small-molecule microarray, COS7 lysate, 635/667 nm fluorescence (AID 1150); conditions: COS7 hTOR1A mutant lysate, 635 nm fluorescence, higher = more signal;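 also: score pools 667 nm emission and signal to noise measuring lysate protein binding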
[10] = system: Sonic hedgehog protein (Shh); test: small-molecule binders of Shh protein, primary screen, biochemical, small-molecule microarray, 635/667 nm fluorescence (AID 1151); conditions: small-molecule microarray binding, 635 nm fluorescence; higher = more signal;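 also: Shh protein binding to compounds spotted on small-molecule microarray slides; score combines spot fluorescence intensity with signal-to-noise across triplicate slides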
[11] = E. coli DRC41 culture turbidity changes, primary screen, E. coli filamentation inducer project, strain DRC41, OD650, 48 h (AID 1152);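 also: E. coli MC1000 strain DRC41 lacking acrAB efflux pump and sulA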; conditions: E. coli DRC41 (acrAB sulA), higher = more signal, called active from +8 up or from −8 down
[12] = small-molecule binders of probe aLefty1, primary screen, biochemical, small-molecule microarray, 635/667 nm fluorescence (AID 1153); conditions: higher = more signal;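 also: score merges spot fluorescence with signal-to-noise ratio from the scanned slide images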
[13] = PSAC antagonists in infected red cells, primary screen, cell-based, P. falciparum Indochina, OD700, 1 h (AID 1154); conditions: P. falciparum Indochina infected RBC osmotic lysis, higher = more signal, called active from +8 up or from −8 down
[14] = PSAC antagonists in infected red cells, primary screen, cell-based, P. falciparum Indochina, OD700, 2 h (AID 1155);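 also: lysis reports solute entry through the parasite surface anion channel PSAC; channel blockers reduce lysis of infected cells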; conditions: P. falciparum Indochina infected erythrocytes, osmotic lysis OD700; higher = more signal, called active from +8 up or from −8 down
[15] = osmotic lysis modulators in infected erythrocytes, primary screen, PSAC antagonist project, cell-based, P. falciparum Indochina, OD700, 3 h (AID 1156); conditions: higher = more signal, called active from +8 up or from −8 down
[16] = PSAC antagonists in infected red cells, primary screen, cell-based, P. falciparum Indochina, OD700, 18 h (AID 1157); conditions: P. falciparum Indochina infected erythrocytes, osmotic lysis OD700, 18 h; higher = more signal, called active from +8 up or from −8 down
[17] = modulators of S6 phosphorylation in cells, primary screen, cell-based, A549, cytoblot, luminescence, serum-stimulated (AID 1158); conditions: A549 phospho-S6 cytoblot, 5 h, higher = more signal;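 also: serum-stimulated A549 lung adenocarcinoma cells; signal is phosphorylated S6 detected by cytoblot immunostaining with HRP secondary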
[18] = biological target: NADPH oxidase 2 (Homo sapiens) (UniProt P04839); test: NOX2-dependent H2O2 signal modulators, primary screen, NOX inhibitor project, cell-based, HEK293-NOX2, PMA-stimulated, Amplex Red fluorescence (AID 1159); conditions: 45 min, higher = more signal, called active from +8 up or from −8 down; also: test concentration not given here
[19] = biological target: NADPH oxidase 4 (Homo sapiens) (UniProt Q9NPH5); test: NOX4-dependent H2O2 signal modulators, primary screen, NOX inhibitor project, cell-based, HEK293-NOX4, tetracycline-induced, Amplex Red fluorescence (AID 1160); conditions: 45 min, higher = more signal, called active from +8 up or from −8 down
[20] = biological target: NADPH oxidase 5 (Homo sapiens) (UniProt Q96PH1); test: NOX5-dependent H2O2 signal modulators, primary screen, NOX inhibitor project, cell-based, HEK293-NOX5, Amplex Red fluorescence (AID 1161); conditions: HEK293-NOX5, ionomycin, 45 min, higher = more signal
Sequence of NADPH oxidase 5 (Homo sapiens) (Q96PH1 whole entry, looked up): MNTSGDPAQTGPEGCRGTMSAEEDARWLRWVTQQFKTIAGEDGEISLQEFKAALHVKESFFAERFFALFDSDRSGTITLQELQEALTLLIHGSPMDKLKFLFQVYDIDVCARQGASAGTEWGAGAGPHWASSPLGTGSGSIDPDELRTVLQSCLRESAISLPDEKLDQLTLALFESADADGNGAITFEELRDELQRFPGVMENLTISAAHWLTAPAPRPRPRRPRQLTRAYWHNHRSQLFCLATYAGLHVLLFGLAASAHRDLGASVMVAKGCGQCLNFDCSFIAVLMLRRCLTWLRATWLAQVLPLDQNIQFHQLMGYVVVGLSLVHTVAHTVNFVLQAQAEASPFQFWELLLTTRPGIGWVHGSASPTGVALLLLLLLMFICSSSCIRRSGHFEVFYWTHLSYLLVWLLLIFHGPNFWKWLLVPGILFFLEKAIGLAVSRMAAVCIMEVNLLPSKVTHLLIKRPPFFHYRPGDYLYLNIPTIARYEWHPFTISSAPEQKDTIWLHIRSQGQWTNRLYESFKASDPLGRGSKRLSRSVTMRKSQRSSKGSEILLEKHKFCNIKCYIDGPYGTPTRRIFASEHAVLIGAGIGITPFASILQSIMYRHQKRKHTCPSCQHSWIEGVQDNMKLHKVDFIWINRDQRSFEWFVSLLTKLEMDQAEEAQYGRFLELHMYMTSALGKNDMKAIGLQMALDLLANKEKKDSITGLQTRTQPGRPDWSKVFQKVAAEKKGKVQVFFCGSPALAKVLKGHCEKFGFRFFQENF

Sequence of NADPH oxidase 2 (Homo sapiens) (P04839 whole entry, looked up): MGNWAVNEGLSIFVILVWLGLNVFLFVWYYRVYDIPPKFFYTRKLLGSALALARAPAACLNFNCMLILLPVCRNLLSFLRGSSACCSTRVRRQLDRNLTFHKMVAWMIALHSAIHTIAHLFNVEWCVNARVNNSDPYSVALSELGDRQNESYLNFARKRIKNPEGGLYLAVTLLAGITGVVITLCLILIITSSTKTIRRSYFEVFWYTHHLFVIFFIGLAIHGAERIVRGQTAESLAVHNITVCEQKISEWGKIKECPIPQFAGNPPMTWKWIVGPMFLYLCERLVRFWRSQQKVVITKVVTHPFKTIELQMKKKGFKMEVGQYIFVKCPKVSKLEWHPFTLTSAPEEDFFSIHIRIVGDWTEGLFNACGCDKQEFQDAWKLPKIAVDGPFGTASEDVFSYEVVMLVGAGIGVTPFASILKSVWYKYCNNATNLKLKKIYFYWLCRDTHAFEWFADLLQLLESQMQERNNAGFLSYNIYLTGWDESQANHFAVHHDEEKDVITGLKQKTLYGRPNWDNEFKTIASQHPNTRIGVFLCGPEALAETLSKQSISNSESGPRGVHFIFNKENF
Sequence of Streptavidin (Streptomyces avidinii) (P22629 whole entry, looked up): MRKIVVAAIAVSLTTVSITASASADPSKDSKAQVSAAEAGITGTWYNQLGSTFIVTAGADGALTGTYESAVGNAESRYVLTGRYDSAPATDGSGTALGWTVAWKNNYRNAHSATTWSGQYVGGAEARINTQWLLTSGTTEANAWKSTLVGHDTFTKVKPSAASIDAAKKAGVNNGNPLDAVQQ
Sequence of Torsin-1A (Homo sapiens) (O14656 whole entry, looked up): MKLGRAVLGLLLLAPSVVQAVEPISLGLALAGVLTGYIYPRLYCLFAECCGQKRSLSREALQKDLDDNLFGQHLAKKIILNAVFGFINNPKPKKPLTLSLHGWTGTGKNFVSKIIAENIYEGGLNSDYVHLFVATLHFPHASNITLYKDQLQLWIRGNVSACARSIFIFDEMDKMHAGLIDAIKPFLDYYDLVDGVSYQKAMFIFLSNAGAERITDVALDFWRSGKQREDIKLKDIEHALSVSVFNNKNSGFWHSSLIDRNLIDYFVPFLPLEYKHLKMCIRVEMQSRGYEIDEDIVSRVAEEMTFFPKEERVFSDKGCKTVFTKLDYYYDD
Sequence of NADPH oxidase 4 (Homo sapiens) (Q9NPH5 whole entry, looked up): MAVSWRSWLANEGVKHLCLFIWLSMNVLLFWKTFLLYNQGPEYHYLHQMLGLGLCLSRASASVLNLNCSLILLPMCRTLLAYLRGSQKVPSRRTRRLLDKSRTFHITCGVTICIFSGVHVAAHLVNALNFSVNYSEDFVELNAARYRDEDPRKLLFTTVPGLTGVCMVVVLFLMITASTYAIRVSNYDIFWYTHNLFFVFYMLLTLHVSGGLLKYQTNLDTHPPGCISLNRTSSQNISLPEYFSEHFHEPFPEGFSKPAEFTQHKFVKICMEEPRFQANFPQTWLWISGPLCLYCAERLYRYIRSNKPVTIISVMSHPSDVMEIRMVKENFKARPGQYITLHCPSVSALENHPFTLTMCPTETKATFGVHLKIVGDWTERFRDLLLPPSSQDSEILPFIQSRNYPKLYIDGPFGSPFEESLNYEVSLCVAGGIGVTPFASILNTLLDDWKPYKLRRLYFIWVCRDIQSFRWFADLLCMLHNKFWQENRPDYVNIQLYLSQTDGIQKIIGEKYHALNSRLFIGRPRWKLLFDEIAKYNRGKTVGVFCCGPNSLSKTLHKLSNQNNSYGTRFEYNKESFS

| Structure (SMILES) | composite z-score [1] | z-score [2] | z-score [3] | z-score [4] | z-score [5] | composite z-score [6] | composite z-score [7] | composite z-score (Torsin-1A (Homo sapiens) [8]) | composite z-score (Torsin-1A (Homo sapiens) [9]) | composite z-score [10] | z-score [11] | composite z-score [12] | z-score [13] | z-score [14] | z-score [15] | z-score [16] | z-score [17] | z-score [18] | z-score [19] | z-score [20] |
| --- | --- | --- | --- | --- | --- | --- | --- | --- | --- | --- | --- | --- | --- | --- | --- | --- | --- | --- | --- | --- |
| COc1ccc([Si](C)(C)[C@@H]2[C@@H](CCO)O[C@]3(C(=O)N(Cc4ccc(N5C(=O)COc6ccccc65)cc4)c4ccccc43)[C@H]2C)cc1 | 0.44 | -7.31 (inactive) | -0.374 (inactive) | 0.804 (inactive) | 2.02 (inactive) | 0.636 | 0.0261 | 0.436 | 0.586 | 1.57 | -0.163 (inactive) | 0.165 | 3.9 (inactive) | 3.84 (inactive) | 0.746 (inactive) | 2.39 (inactive) | 0.866 | 0.506 (inactive) | 1.46 (inactive) | 1.38 |
| COCCOC(=O)N1C(=O)[C@@]2(c3cc(C#CCCO)ccc31)[C@H](C(=O)N1CCc3cc(OC)c(OC)cc3C1)[C@H]1C(=O)O[C@H](c3ccccc3)[C@H](c3ccccc3)N1[C@@H]2c1ccc(O)cc1 | 0.304 | -0.173 (inactive) | -0.14 (inactive) | -0.815 (inactive) | -0.742 (inactive) | 0.25 | 0.132 | 0.73 | 0.538 | 0.918 | 0.38 (inactive) | 0.88 | 1.49 (inactive) | 0.349 (inactive) | 0.262 (inactive) | 0.222 (inactive) | 0.113 | 1.26 (inactive) | 0.706 (inactive) | 1.29 |
| O=C1O[C@@H](c2ccccc2)[C@@H](c2ccccc2)N2[C@@H](c3ccccc3OCCO)[C@]3(C(=O)Nc4ccc(C#CC5=CCCCC5)cc43)[C@@H](C(=O)Nc3nc4ccccc4s3)[C@H]12 | 0.799 | -4.3 (inactive) | -1.15 (inactive) | -0.191 (inactive) | 0.447 (inactive) | 1.1 | 0.0516 | -0.271 | 0.335 | 0.988 | 0.36 (inactive) | 0.293 | 1.83 (inactive) | 1.9 (inactive) | 1.37 (inactive) | 1.83 (inactive) | 0.653 | 1.78 (inactive) | 0.387 (inactive) | 1.59 |
| COCCOC(=O)N1C(=O)[C@@]2(c3ccccc31)[C@H](c1ccccc1OCCO)N1[C@H](c3ccccc3)[C@H](c3ccccc3)OC(=O)[C@H]1[C@@H]2C(=O)Nc1nc2ccccc2s1 | 0.212 | -3.78 (inactive) | -0.868 (inactive) | -0.0566 (inactive) | 2.86 (inactive) | 1.14 | 0.113 | 0.421 | 1.25 | 1.81 | 1.57 (inactive) | 0.523 | 3.27 (inactive) | 2.77 (inactive) | 1.37 (inactive) | 1.84 (inactive) | 0.59 | 1.39 (inactive) | 1.41 (inactive) | 0.676 |
| CN(C)C(=O)[C@@]1(Cc2ccccc2CN=[N+]=[N-])N=C(c2ccc(OCCCO)cc2)O[C@H]1c1ccccc1 | 0.522 | -2.54 (inactive) | 0.378 (inactive) | 0.629 (inactive) | -0.524 (inactive) | -0.154 | 0.7 | 0.209 | 0.681 | -0.221 | 0.381 (inactive) | 1.18 | 20.9 (active) | 5.46 (inactive) | 1.59 (inactive) | 1.45 (inactive) | -0.0813 | -2.45 (inactive) | -0.0483 (inactive) | 0.524 |
| CCOC(=O)C[C@H]1[C@H](OC(=O)Cc2ccc3c(c2)OCO3)[C@@H](NC(=O)c2ccc(-c3ccccc3)cc2)c2cc(OCCCO)ccc2N1C(=O)Cc1ccc(OC)cc1 | 0.267 | -0.921 (inactive) | -0.304 (inactive) | 6.24 (inactive) | 0.0489 (inactive) | 0.0687 | -0.0754 | 0.0816 | 0.394 | 0.965 | 2.84 (inactive) | 0.123 | 25.4 (active) | 11.2 (active) | -0.67 (inactive) | 0.464 (inactive) | 1.74 | -1.35 (inactive) | 1.26 (inactive) | 2.24 |
| CC1CC/C=C\[C@H]2OC34C=CCN(c5ccc(Cl)cc5)C(=O)[C@H]3N(CCO)C(=O)[C@]4(C)C2C(=O)O1 (stereo not given in full) | -0.642 | -0.901 (inactive) | 0.43 (inactive) | 0.87 (inactive) | -0.217 (inactive) | -0.561 | -0.128 | -0.433 | -1.01 | -0.317 | -0.209 (inactive) | -0.485 | 2.73 (inactive) | 0.402 (inactive) | 0.0852 (inactive) | 0.382 (inactive) | 1.13 | 1.66 (inactive) | 0.741 (inactive) | 3.16 |
| C[N+](C)(C)CCCC[C@@H]1NC(=O)[C@@H]2C[C@H](C(=O)NCCCCCN)[C@H](c3cccc(OCCO)c3)N2C1=O | -0.0878 | 0.288 (inactive) | -0.165 (inactive) | 0.7 (inactive) | 0.508 (inactive) | 1.19 | -0.117 | 0.345 | -0.149 | -0.125 | -0.272 (inactive) | -0.0412 | 1.85 (inactive) | 0.508 (inactive) | 0.214 (inactive) | 0.129 (inactive) | -0.0726 | 0.79 (inactive) | 0.289 (inactive) | 1.54 |
| C[N+](C)(C)CCCCNC(=O)[C@H]1C[C@H]2C(=O)N[C@@H](Cc3ccccc3)C(=O)N2[C@H]1c1ccc(O)cc1 | 0.134 | 0.0641 (inactive) | 0.0228 (inactive) | 0.143 (inactive) | 0.465 (inactive) | -0.455 | 0.106 | 0.81 | 0.513 | 2.04 | 0.274 (inactive) | -0.142 | 0.891 (inactive) | 0.0222 (inactive) | -0.271 (inactive) | 0.228 (inactive) | 0.149 | -2.12 (inactive) | -1.27 (inactive) | -2.42 |
